# Screening data from PubChem.
# In the library only some 6.5% were active in any assay of this set; here they are far more common.
# Lassa entry inh: blocks Lassa virus binding to or entry into cells; Lassa virus pseudotype entry inhibition, cell reporter; Potency, µM (series often up to 37.9 µM), without a hit: at the highest dose activity change, negative = inhibition, usual class: inhibitors; 300,000 compounds, 1.2% hits; AID 540256; calls by dose curve; tested in HEK293 cells; further: potency means the concentration at half of the fitted maximal effect; nearly all actives have a fitted effect of over 50% in size
# VACV mCherry inh: vaccinia inhibition (mCherry reporter); Vaccinia virus mCherry reporter infection, fluorescence; Potency, µM (doses to about 36.5 µM), for the others: at the top dose activity change, negative = inhibition, usual class: inhibitors; 310,000 compounds, 0.63% hits; AID 720579; calls by dose curve; tested in A549 cells; further: potency means the concentration at half of the fitted maximal effect; nearly all actives have a fitted effect of over 35% in size
# HCMV inh: human cytomegalovirus inhibition; HFF cells, HCMV-luciferase reporter, 72 h; active compounds read low; activity change, negative = inhibition, % at 57.5 µM; 410,000 compounds, 4.5% hits; in the data active means activity change below about -60%; inconclusive means no clear call, values can overlap the other calls; inactive means above about -39%
#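 Human foreskin fibroblasts infected with luciferase-reporter HCMV at MOI 1 PFU/cell, compounds at two doses. Luciferase measured 72 h post infection; normalized to buffer-only basal and Salinomycin (10uM) controls.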
# FMDV antiviral: foot and mouth disease virus antiviral activity. Potency, µM (doses to about 57.9 µM), without a hit: top-dose activity change, negative = inhibition, hits mostly inhibitors. FMDV antiviral cell-based qHTS. 410,000 compounds, 1.2% hits; calls by dose curve; tested in HEK293T cells; further: read-out not given here; potency means the concentration at half of the fitted maximal effect; nearly all actives have a fitted effect of over 45% in size
# Marburg entry inh: Marburg virus entry inhibition | Potency, µM (series often up to 37.8 µM), for the others: at the top dose activity change, negative = inhibition, usual class: inhibitors | AID 540276 | Marburg virus pseudotyped entry inhibition, cell reporter | 300,000 compounds, 1.8% hits; calls by dose curve; tested in HEK293 cells; further: potency means the concentration at half of the fitted maximal effect
# Vaccinia Venus: inhibitors of vaccinia virus (Venus reporter); AID 720580; Potency, µM (doses to about 36.5 µM), inactives show at the highest dose activity change, negative = inhibition, most hits filed as inhibitors; 330,000 compounds, 0.46% hits; Vaccinia virus Venus reporter expression, fluorescence; calls by dose curve; tested in A549 cells; further: potency means the concentration at half of the fitted maximal effect; nearly all actives have a fitted effect of over 30% in size
# Active calls of the source: *; i = inactive; ? = inconclusive; . = no result given; [ ] = remark or other dose. On the % scale 0 is the no-effect control and ±100 the full control effect.
SMILES,Lassa entry inh,VACV mCherry inh,HCMV inh,FMDV antiviral,Marburg entry inh,Vaccinia Venus
CC(=O)OC(/C(O)=C(\C#N)c1nc2ccccc2[nH]1)c1ccccc1 (centres undefined),-8%,?,-96*,.,-21%,-29%
Cc1ccc(CSCC(=O)NCCc2ccccc2)cc1,?,i,-100*,9%,8%[46.1 µM],-10%
Cc1cnc(NC(=O)c2cc3ccccc3o2)s1,-30%[46.1 µM],i,71,-10%,13µM*,-10%
CC(Oc1ccccc1)C(=O)Nc1nc(-c2ccccn2)cs1 (centres undefined),-19%,7.1µM*,?,-21%,-14%[46.1 µM],?
Cn1nc(C(=O)Nc2cc(F)ccc2F)c2c1-c1ccccc1SC2,-3%[46.1 µM],-16%,0,25%,-9%[46.1 µM],-10%
O=C(CCCN1C(=O)/C(=C/c2ccccc2Cl)SC1=S)Nc1cccnc1,.,.,?,-6%,.,.
CCOC(=O)c1ccc(N2C(=O)C[C@@H](Sc3nnc(C)s3)C2=O)cc1,.,.,.,.,8%,.
Cc1ccc2[nH]c3c(N4CCN(Cc5ccc6c(c5)OCO6)CC4)ncnc3c2c1,.,.,?,.,1%,.
COc1cccc(CN(C)C(=O)c2cccc(NC(=O)CC3SC(N4CCCCC4)=NC3=O)c2)c1OC (centres undefined),.,.,-24,?,.,.
COc1cc(/C=C2\SC(=Nc3ccccc3)N(CCc3c[nH]c4ccccc34)C2=O)ccc1OC(C)C(=O)O (centres undefined),0%,-15%,-32,0%,-1%,2%
O=C(Nc1ccc([N+](=O)[O-])cc1)C(=O)Nc1cccc(C(=O)O)c1,.,.,0,10µM*,.,.
COc1ccc(-c2nnc(N3CCC(C)CC3)c3ccccc23)cc1,-2%,-9%,-63*,0%,-4%,-11%
COc1ccc(C(=O)C(/C=N/O)=N/Nc2ccc(F)cc2)cc1,4%,i,10,-8%,-4%[46.1 µM],-17%
CC(C)(C)OC(=O)NCc1ccc(CNC(=O)c2nc[nH]c2C(=O)N2CCN(C(=O)OC(C)(C)C)CC2)cc1,.,i,-28,20µM*,.,-23%
CCc1ccccc1NC(=O)c1sc2nc(C)cc(COC)c2c1N,-26%[46.1 µM],-11%,-23,-5%,.,-2%
CCOC(=O)c1c(C)[nH]c(C(=O)OCc2ccccc2)c1C,?,-8%,24,23%,?,-17%
CC1(Cc2ccccc2OC(F)(F)F)C(=O)Nc2ccc(OC(F)(F)F)cc21 (centres undefined),.,-3%,-76*,?,.,-21%
COc1ccc(C2CC(=O)c3cnc(N4CCN(Cc5ccccc5)CC4)nc3C2)cc1 (centres undefined),?,-26%,-14,22µM*,?,-22%
Cc1ccc(NC(=S)NNc2ncc(C(F)(F)F)cc2Cl)cc1,?,?,-26,?,?,?
CC(C)NC[C@H](O)COc1cccc2[nH]ccc12,13%,-11%,-81*,-8%,?,-8%
COc1cc(/C(C)=N/NC(=O)CSc2nncn2C)ccc1OCc1ccccc1Cl,6%,-11%,11,-2%,1%,3%
CCCCCC(=O)Nc1ccc(-c2csc(C)n2)cc1,15%,i,59,23%,-2%,-9%
CCS(=O)(=O)N1CCc2cc(C(=O)NC(C)c3ccccc3)ccc21 (centres undefined),-13%[46.1 µM],-21%,-16,-22%,-30%[46.1 µM],2%
Cc1ccc2sc(NC(=O)c3ccc4c(c3)OCCO4)nc2c1C,19%[46.1 µM],2%[7.34 µM],66,-14%,.,-5%[7.34 µM]
OCC1OC(n2cnc3c(NCc4ccccc4O)ncnc32)C(O)C1O (centres undefined),2.2µM*,?,-100*,-8%,?,?
CN(C)CCC(O)(c1ccccc1)c1ccccc1,-1%,i,.,.,?,-11%
COc1ccc(C(=O)N2CCC(c3noc4ccccc34)CC2)cc1OC,.,.,-65*,.,.,.
CC1(C)C=Cc2c(ccc3c2OC[C@H](c2ccc(O)cc2O)C3)O1,.,-29%,?,0%,.,?
COc1ccc(N=N/C(=C\O)C(=O)c2cccs2)cc1,?,?,-92*,-8%,-29%[46.1 µM],7%
CCC1=Nc2cc(C(=O)NCCCOC)ccc2Sc2ccccc21,?,-30%,-76*,-2%,?,?
